This note sets out measurements from PubChem BioAssay.

A number with no mark means an inactive call.

This experiment in a line: growth modulation of vineyard yeast isolate – strain RM11-1a, OD600, basal, 24 h, primary screen (AID 1177).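 Note: cultures grown under basal conditions with no added stressor; test concentration not given here.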 The settings on record: S. cerevisiae RM11-1a growth, OD600, 24 h; higher = more signal, called active from +8 up or from −8 down.
Regarding `COC(=O)[C@@]1(Cc2ccc(F)cc2)[C@H]2c3cc(C(=O)N(C)C)n(Cc4ccc(O)c(OC)c4)c3C[C@H]2CN1C(=O)c1ccccc1`, the z-score was 0.301.
For `CO[C@H]1O[C@H](CO)[C@@H](OC(=O)Nc2cccc(F)c2)[C@H](OC(=O)Nc2ccccc2-c2ccccc2)[C@H]1OC(=O)Nc1ccccc1-c1ccccc1` the value was 1.03.
As to `C=C(CCCC)/C(=C/C[C@H](OC(C)=O)c1ccc(OCCO)cc1)c1cc(C(=O)OC)ccc1OC`, the z-score was -0.0587.
In the case of `COCCCNC(=O)[C@@]1(Sc2ccc(C)cc2)CC(=O)N(Cc2ccccc2Cl)[C@@H]1c1ccc(CO)cc1I`, the z-score was -1.07.
The same measure for `COc1cccc(/C=C(\C#N)C(=O)Nc2c(C)n(C)n(-c3ccccc3)c2=O)c1`: -0.6.
The same measure for `CS(=O)(=O)CCOC(=O)C1=CC(CCCO)=CC(C2CC2)N(Cc2cccc(OC(F)(F)F)c2)C=C1C(=O)OCCS(C)(=O)=O` (stereo not given): 0.416; for `COc1ccc(C#Cc2ccc3c(c2)[C@]2(C(=O)N3)[C@H](C(=O)Nc3nc4ccccc4s3)[C@H]3C(=O)O[C@H](c4ccccc4)[C@H](c4ccccc4)N3[C@@H]2c2ccccc2OCCO)cc1`: 1.66.
The same measure for `C=C[C@@H](C)[C@@H](OC(=O)Nc1ccc(SC)cc1)c1ccc(OCCO)cc1`: 0.296.
As for `CC(=O)N1CC(C(O)C2C=CC3C(=O)NC(=O)C3N2Nc2ccc(Cl)cc2Cl)c2ccccc21` (stereo not given), the z-score is 1.82.
The same measure for `CC(C)C[C@@H]1NC(=O)[C@H]2C[C@@H](C(=O)NCCCCCN)[C@@H](c3cccc(OCCO)c3)N2C1=O`: -2.46; for `C=C(/C(=C/C[C@@H](OC(C)=O)c1ccc(CO)o1)c1cc(C(=O)OC)ccc1OC)C(C)C`: 0.4.
For `O=C1OCC=C[C@H]2OC34C=CCN(c5ccc6ccccc6c5)C(=O)[C@H]3N(CCCCCO)C(=O)[C@@H]4[C@@H]12` (stereo not given in full) the value was 0.176; for `COC(=O)[C@@]1(Cc2ccccc2)[C@H]2c3cc(C(=O)N4CCCC4)n(CCSCCO)c3C[C@H]2CN1C(=O)c1ccccc1`, 0.53; for `NC(=O)[C@@H]1[C@H]2C(=O)O[C@H](c3ccccc3)[C@H](c3ccccc3)N2[C@H](c2ccc(OCCO)cc2)[C@@]12C(=O)Nc1ccc(C#CCCO)cc12`, 1.27.
The same measure for `[N-]=[N+]=Nc1ccccc1C[C@]1(C(=O)NCc2ccccc2)COC(c2ccc(OCCCO)cc2)=N1`: 2.15; for `CN1C(=O)[C@@]2(Cc3ccccc3)N=C(c3ccc(OCCCO)cc3)O[C@H]2c2ccccc21`: 0.202; for `CCOC(=O)C[C@H]1[C@H](OC(=O)c2ccccc2-c2ccccc2)[C@@H](NC(=O)c2ccc3ccccc3n2)c2cc(OCCCO)ccc2N1C(=O)c1ccccc1`: 1.01.
With `Nc1cc(Br)ccc1C(=O)O`, the z-score was -0.127.
For `C=C(COC)C(=O)CC[C@@H](OC(=O)c1cccnc1)c1ccccc1OCCO`, the z-score was -0.0421.
Consider `CCOC(=O)C1=C[C@@H](c2ccccc2)N(S(=O)(=O)c2ccc(C)cc2)[C@H]1c1ccccc1`, for which the z-score was 0.398.
For `CC(C)c1ccc(NN2C(C(O)Cc3ccccc3)C=CC3C(=O)N(c4ccccc4)C(=O)C32)cc1` (stereo not given), the z-score is 0.269.
The same measure for `C=CCC(OC(C)=O)[C@@H]1[C@@H](N(Cc2ccc(-c3cccc(C(F)(F)F)c3)o2)C(=O)Cc2ccc(OC)cc2)c2cc(OCCCO)ccc2N1C(=O)Cc1ccc2ccccc2c1` (stereo not given in full): 0.132; for `COCCOC(=O)N1C(=O)[C@@]2(c3cc(C#CCNC(N)=O)ccc31)[C@H](c1ccc(O)cc1)N1[C@H](c3ccccc3)[C@H](c3ccccc3)OC(=O)[C@H]1[C@@H]2C(N)=O`: 0.203.
Regarding `C=CC1c2cc(O)c(OC)cc2CCN1Cc1ccc([N+](=O)[O-])o1` (stereo not given), the z-score was 1.11.
The same measure for `CC(=O)n1cc(C(O)C2C=CC3C(=O)N(c4ccccc4)C(=O)C3N2Nc2ccc(C(C)C)cc2)c2ccccc21` (stereo not given): 1.36.
For `CO[C@H]1O[C@H](CO)[C@@H](OC(=O)c2ccc(Br)cc2)[C@@H]2OC(=O)[C@H](Cc3ccccc3)C/C=C/C[C@@H](Cc3ccccc3)C(=O)O[C@@H]12` the value was -1.42; for `CN(C)CCCC[C@@H]1NC(=O)[C@@H]2C[C@H](C(=O)O)[C@H](c3cccc(OCCO)c3)N2C1=O`, -0.547.
In the case of `CCCCCCCCCCC(O)C1C=CC2C(=O)N(c3ccccc3)C(=O)C2N1Nc1ccccc1F` (stereo not given), the z-score was 0.719.
With `C=CCOC(=O)[C@H]1[C@@H]2C(=O)O[C@@H](c3ccccc3)[C@@H](c3ccccc3)N2[C@@H](c2ccc(OCCOC(=O)[C@H]3C[C@H]4C(=O)N[C@@H](CCCCNC(C)=O)C(=O)N4[C@H]3c3cccc(OCCO)c3)cc2)[C@]12C(=O)Nc1ccc(I)cc12`, the z-score was 1.59.
For `Cc1ccc(F)cc1S(=O)(=O)N[C@@H]1CCN(Cc2cccc3[nH]ccc23)C1` the value was -0.367; for `CC(C)C(=C=CC[C@@H](O)c1cccc(OCCO)c1)C[C@@H](O)c1ccccn1`, 0.488; for `[N-]=[N+]=NCc1ccccc1[C@H]1OC(c2ccc(OCCCO)cc2)=N[C@@]1(Cc1ccccc1)C(=O)NCCN1CCOCC1`, -0.557.
For `C=CC[C@H](OC(=O)Nc1ccc(SC)cc1)c1ccc(OCCO)cc1` the value was 1.07; for `CN(C)C(=O)[C@@]1(Cc2ccccc2)COC(c2ccc(OCCCO)cc2)=N1`, 0.536.
In the case of `NC(=O)[C@H]1[C@@H]2C(=O)O[C@@H](c3ccccc3)[C@@H](c3ccccc3)N2[C@@H](c2ccc(O)cc2)[C@]12C(=O)Nc1ccc(C#CC3=CCCCC3)cc12`, the z-score is 1.76.
